Measurements: PubChem BioAssay AID602440 (Sanford-Burnham Center for Chemical Genomics, 2012)
About 2,300 (0.64%) of roughly 360,000 compounds were called active. Rule as the data show it: active = inhibition mostly above about 40% (no sharp cut-off); inactive = mostly below about 27%. The entries come from a sample that favours actives as a whole.

The compounds below were run against Sentrin-specific protease 8 (Homo sapiens) (UniProt Q96LD8) (assay: blockers of SENP8 deneddylase activity – biochemical, fluorescence, Nedd8 protein substrate, uHTS, primary screen (AID 602440)). Conditions: recombinant SENP8, Nedd8 substrate fluorescence; at 20 µM; stronger effect = higher value.
Sentrin-specific protease 8 (Homo sapiens), sequence (Q96LD8 whole entry, looked up): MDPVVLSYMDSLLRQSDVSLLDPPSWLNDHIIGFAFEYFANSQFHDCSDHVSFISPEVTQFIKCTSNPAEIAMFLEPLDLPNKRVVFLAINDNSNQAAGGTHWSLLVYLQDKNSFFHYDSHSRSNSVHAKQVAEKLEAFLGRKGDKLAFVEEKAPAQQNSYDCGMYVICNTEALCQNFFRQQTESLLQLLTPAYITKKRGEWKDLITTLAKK
With `Cc1ccc2c(c1)-c1c(ssc1=S)C(C)(C)N2C(=O)CN1C(=O)c2ccccc2C1=O` the inhibition was 50% (active).
With `CS(=O)(=O)N(CC(=O)N1CCc2ccccc2C1)c1ccc(Br)cc1` the inhibition was 6.5% (inactive).
For `CNC(=O)C[C@H]1C(=O)N(Cc2ccccc2)C[C@@H]1CSC`, the inhibition was -6.3% (inactive).
In the case of `COc1cccc2c1C(=O)c1c(O)c3c(c(O)c1C2=O)CC(O)(C(C)=NNC(=O)c1ccc(Cl)c(Cl)c1)CC3OC1CC(N)C(O)C(C)O1` (configuration not stated), the inhibition is reported as 46.6% (active).
`CN=C(Nc1cccc(S(=O)(=O)N2CCOCC2)c1)c1ccccc1` was tested, and the inhibition was 9.5% (inactive).
With `CCOC(=O)c1ccc(N2C(=O)CC(N(C)Cc3ccccc3)C2=O)cc1` (configuration not stated) the inhibition was 46.8% (active).
`CCc1ccccc1NC(=O)c1ccc2c(c1)CCN2S(C)(=O)=O` was tested, and the inhibition was 22.2% (inactive).
`CCn1cc(C(=O)NCC(=O)NC(C)(C)CO)c(=O)c2cc3c(cc21)OCO3` was tested, and the inhibition was -75.3% (inactive).
With `O=C(Cn1cc(-c2nnnn2-c2ccc(Cl)cc2)c(=O)c2ccccc21)c1ccccc1` the inhibition was 26.2% (inactive).
`O=C(CCNS(=O)(=O)c1ccccc1)NCCSc1ccc(Br)cc1` was tested, and the inhibition was 9% (inactive).
`COC(=O)Cn1c2ccc(C)cc2c2nc(C)sc21` was tested, and the inhibition was 65.4% (active).
In the case of `CCc1ccc(-c2nnn(Cc3nn[nH]n3)n2)cc1`, the inhibition is reported as 41.5% (active).
With `COc1ccc(OC)c(NC(=O)c2cccc(S(=O)(=O)N3CCN(C(C)=O)CC3)c2)c1` the inhibition was 13.3% (inactive).
With `CN(C)c1ccc(/C=C2\NC(=S)N(Cc3ccccc3)C2=O)cc1` the inhibition was 46.7% (active).
For `CCOc1ccc(C(C)NC(=O)CN2C(=O)NC3(CCCCC3)C2=O)cc1OCC` (configuration not stated), the inhibition was 4.1% (inactive).
In the case of `CCOC(=O)C(CC)Sc1ncnc2c1nnn2-c1ccc(F)cc1` (configuration not stated), the inhibition is reported as 40.3% (active).
`CCOc1ccc(C(CC(=O)O)NC(=O)C23CC4CC(CC(C4)C2)C3)cc1OC` (configuration not stated) was tested, and the inhibition was 9% (inactive).
`CCOC(=O)/C(=N\Nc1ccccc1[N+](=O)[O-])c1csc(Nc2ccccc2)n1` was tested, and the inhibition was 52.3% (active).
For `CCCCNC(=O)C[C@@H]1C[C@@]2(C(=O)OC)CC(C)(C)CC=C2N(Cc2ccco2)C1=O`, the inhibition was 6% (inactive).
With `Cn1c(N)c(C(=O)COC(=O)C23CC4CC(CC(C4)C2)C3)c(=O)n(C)c1=O` the inhibition was 12% (inactive).
With `CCOC(=O)c1sc2nc(C)nc(Nc3ccc(OC)c(OC)c3)c2c1C` the inhibition was -82.2% (inactive).
For `COC(=O)C1=C(C(=O)OC)C(c2cc([N+](=O)[O-])ccc2O)c2sc(=O)[nH]c2S1` (configuration not stated), the inhibition was 38.8% (inactive).
`COc1ccc(NC(=O)CSc2nncc(=O)n2N)cc1OC` was tested, and the inhibition was 8% (inactive).
With `O=C(CN(C(=O)CNC(=O)c1cccs1)c1cccc(F)c1)NC1CCCCC1` the inhibition was 11.2% (inactive).
With `Cc1[nH]n(C)c(=O)c1N=Nc1ccc(S(C)(=O)=O)cc1` the inhibition was 28.1% (inactive).
In the case of `CC1CC2=C(CC1/C=N/NC(N)=S)C(C)(C)CCC2` (configuration not stated), the inhibition is reported as 12.2% (inactive).
`O=C1NC(c2ccccc2)CCC1(Cl)Cl` (configuration not stated) was tested, and the inhibition was 14.1% (inactive).
For `O=S1(=O)CCN2C(=N1)SC1=C2CCN(Cc2ccccc2)C1`, the inhibition was 21.1% (inactive).
With `Cc1n[nH]c(C)c1S(=O)(=O)N1CCCC(C(=O)Nc2ccc(Br)cc2)C1` (configuration not stated) the inhibition was 13.4% (inactive).
`COc1ccc(N(CC(=O)NCCSCc2cccc(Cl)c2)S(C)(=O)=O)cc1` was tested, and the inhibition was 16.9% (inactive).
`Cc1ccc2c(=O)cc(C(=O)NCCc3ccc(S(N)(=O)=O)cc3)oc2c1C` was tested, and the inhibition was 12.8% (inactive).
In the case of `CC(C(=O)Nc1ccccc1-c1ccccc1)N1CCOCC1` (configuration not stated), the inhibition is reported as 3.7% (inactive).
`O=C(c1ccccc1F)N(Cc1ccccc1)Cc1ccccc1` was tested, and the inhibition was 7.7% (inactive).
`O=C(NCc1ccco1)/C(=C/c1cccc([N+](=O)[O-])c1)NC(=O)c1ccco1` was tested, and the inhibition was 15.2% (inactive).
With `O=C(c1c(F)cccc1Cl)N1CCN(S(=O)(=O)c2ccc3c(c2)OCCCO3)CC1` the inhibition was 5.8% (inactive).
`COC(=O)C1=C(C)NC(=S)NC1c1ccc(OCC(=O)N2CC(C)OC(C)C2)c(OC)c1` (configuration not stated) was tested, and the inhibition was 3.3% (inactive).
In the case of `Cc1cccc(C)c1NC(=O)CNC(=O)C1CCCC1`, the inhibition is reported as 11.2% (inactive).
For `O=C1CC(Cc2ccc(Cl)cc2)C(=O)N1c1cc(Cl)ccn1` (configuration not stated), the inhibition was 9.6% (inactive).
For `Cn1c2c(c(=O)n(C)c1=O)C(c1cccc([N+](=O)[O-])c1)Nc1ccccc1O2` (configuration not stated), the inhibition was 22.9% (inactive).
With `CC1Cc2[nH][nH]c(=O)c2C(C2CC2)O1` (configuration not stated) the inhibition was 19.9% (inactive).
For `COc1ccc2c(C(=O)c3ccc(C)cc3)n(CCC(N)=O)[n+]([O-])c2c1`, the inhibition was 2.6% (inactive).
`Cc1cc([N+](=O)[O-])c(NC2CCCCC2)c([N+](=O)[O-])c1` was tested, and the inhibition was 45.6% (active).
For `COc1ccc(C2(C)NC(=O)N(CC(=O)c3ccc4c(c3)OCO4)C2=O)cc1` (configuration not stated), the inhibition was -8.5% (inactive).
With `Cc1cccc(N2CCN(c3ccc(C(N)=O)cc3[N+](=O)[O-])CC2)c1C` the inhibition was 15.7% (inactive).
For `COC(=O)c1nc2n(n1)C(c1ccc([N+](=O)[O-])cc1)C(C(=O)Nc1ccc(Cl)cc1)=C(C)N2` (configuration not stated), the inhibition was 18.3% (inactive).
With `O=C(Nc1ccccc1C(=O)N1CCOCC1)C1CCC(=O)N1C1CCCC1` (configuration not stated) the inhibition was 7.7% (inactive).
In the case of `Cc1cccc(S(=O)(=O)N(C)C[C@H]2OCc3cnnn3CCCC(=O)N([C@@H](C)CO)C[C@H]2C)c1`, the inhibition is reported as 14.1% (inactive).
`O=P(O)(CP(=O)(c1ccccc1)c1ccccc1)c1ccccc1O` was tested, and the inhibition was 41.1% (active).
With `CCCOc1cccc(C(=O)Nc2ccccc2C(=O)N2CCN(C)CC2)c1` the inhibition was 4.7% (inactive).
For `COc1ccc(/C=C2/C(=O)OCc3cc(OC)c(OC)cc32)c(OC)c1`, the inhibition was 20.7% (inactive).
In the case of `O=C(NCc1ccco1)/C(=C\c1cccc([N+](=O)[O-])c1)NC(=O)c1ccco1`, the inhibition is reported as 9.4% (inactive).
`COC(=O)CCCC1=CC2=CC(=O)C(C)(OC(=O)c3cccs3)C(=O)C2=CN1CC(C)C` (configuration not stated) was tested, and the inhibition was 40.8% (active).
`O=C(c1cc2cc(Br)cc(Br)c2oc1=O)N1CCOCC1` was tested, and the inhibition was -4.2% (inactive).
`Cc1sc2ccccc2c1CNC[C@H]1O[C@@H](n2ccc(=O)[nH]c2=O)[C@H](O)[C@@H]1O` was tested, and the inhibition was 50.2% (active).
In the case of `COc1ccc2[nH]c(=O)c(CN(Cc3cccnc3)S(=O)(=O)c3ccccc3F)cc2c1`, the inhibition is reported as -316% (inactive).
In the case of `Cc1cc(C)c(/C=C2\C(=O)Nc3ccccc32)[nH]1`, the inhibition is reported as 59.5% (active).
With `COc1ccc(OC)c(C(O)c2nc3ccccc3n2C)c1` (configuration not stated) the inhibition was 15.4% (inactive).
